Most compounds without a hit are left out; they make up all but 2.6% or so of the library.
PABP polyA inh – blocks human PABP binding to poly(A) RNA. 290,000 tested, 1% active. P11940. calls only at 35 µM. fluorescence polarization;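 also: calls also rest on retests at 20 µM and on dose response follow-up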
ABCB6 inh MLPCN – blocks the human ABCB6 transporter; fluorescence ratio to DMSO, % at 10 µM; 360,000 tested, 0.19% active; Q9NP58; K562-ABCB6 porphyrin accumulation, flow cytometry, 1 h; active compounds read low;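 active = fluorescence ratio to DMSO below 75%, the collection mean minus 3 SD; inconclusive = too few cells collected in the well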;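 also: signal is porphyrin accumulated inside mitochondria; 100% equals median channel fluorescence of DMSO control wells; lower ratio means ABCB6 inhibition with less porphyrin fluorescence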
eIF4H inh – inhibitors of RNA binding by human eIF4H; 290,000 tested, 0.94% active; inhibition, % at 35 µM; eIF4H fluorescence polarization binding assay; Q15056;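 also: calls also rest on retests at 20 µM and on dose response follow-up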
PHOSPHO1 inh – PHOSPHO1 (human) inhibition. Q8TCT1. recombinant PHOSPHO1, absorbance phosphatase assay. inhibition, % at 13.3 µM. 290,000 tested, 1.1% active. AID 1565; in the data active = inhibition above about 60%
PABP1 MLLE inh – blocks PAM2 peptide binding to the PABP1 MLLE domain; GST-MLLE / FITC-PAM2 fluorescence polarization; inhibition, % at 20 µM; 360,000 tested, 0.36% active; AID 588489; in the data active = inhibition above about 35%, passing the limit was not always enough;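 also: plate controls were DMSO wells with GST-MLLE for no effect and wells lacking GST-MLLE protein for full effect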
AI-2 QS modul – modulates the Vibrio harveyi AI-2 quorum sensing system; Vibrio harveyi JMH597 AI-2 luminescence/OD600 ratio, 9 h; active compounds read low; strain lacks LuxN and CqsS sensors; 0 = neutral-control median; activity change, % at 7.5 µM; 300,000 tested, 0.4% active; AID 2094; in the data active = activity change below about -75%, passing the limit was not always enough; inconclusive = no clear call, values can overlap the other calls;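 also: luminescence divided by OD600 gain over 9 h not by final OD600 alone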
An asterisk follows results filed as active; i = inactive; ? = inconclusive; . = no result given; + = active, no number. Unless noted, no rule for the calls is given here.

SMILES | PABP polyA inh | ABCB6 inh MLPCN | eIF4H inh | PHOSPHO1 inh | PABP1 MLLE inh | AI-2 QS modul
O=c1[nH]c(=S)[nH]c(O)c1N=Nc1ccc2c(c1)OCO2 | i | 113 | 53* | -31 | -34 | 212
Cn1c(O)c(C=Nc2ccc(Br)cc2)c(=O)n(C)c1=O | i | 102 | 62 | 19 | 0 | 2
COc1ccc(/C=C2/C(=O)NC(=O)N(c3ccc(C)c(C)c3)C2=O)cc1CN1C(=O)c2ccccc2C1=O | + | 97 | 50* | -9 | 27 | 15
O=c1[nH]c(=S)[nH]c(O)c1N=Nc1ccc2c(c1)OCCO2 | ? | 102 | ? | 32 | -62 | 17
Oc1ccc(/C=N/NP(=S)(c2ccccc2)c2ccccc2)cc1 | i | 96 | 0 | 83* | 30 | 19
COP(=S)(OC)Oc1ccc(Sc2ccc(OP(=S)(OC)OC)cc2)cc1 | . | 85 | . | . | 36* | .
COc1ccc(C(c2nnnn2-c2c(C)cccc2C)N2CCC3(CC2)C(=O)NCN3c2ccccc2)cc1 (configuration not stated) | . | 92 | . | . | -17 | .
Cc1cccc(C)c1-n1nnnc1C(c1ccccc1OC(F)(F)F)N1CCC(n2c(=O)[nH]c3ccccc32)CC1 (configuration not stated) | . | 108 | . | . | 17 | .
Cc1ccccc1N1C(=O)/C(=C/c2ccco2)C(=O)NC1=S | + | . | 75* | -56 | . | 10
COCCNC(=O)c1c(NC(=O)c2ccco2)n(Cc2ccccc2)c2nc3ccccc3nc12 | i | 157 | 18 | 19 | 6 | 27
CC(=O)Nc1ccc(N=Cc2c(O)n(Cc3ccco3)c(=O)[nH]c2=O)cc1 | i | 92 | 68 | -36 | 18 | .
CN(C)[C@@H]1C(=O)C(C(N)=O)=C(O)[C@@]2(O)C(=O)C3=C(O)c4c(O)cccc4[C@@](C)(O)C3[C@H](O)C12 (some centres not stated) | . | 96 | . | . | 26 | -82*
O=C1NC(=O)C(CCc2ccncc2)(CCc2ccncc2)C(=O)N1CCc1ccc(F)cc1 | i | 100 | -2 | -4 | 2 | 24
C=Cn1ccnc1P(=S)(c1ccccc1)c1nccn1C=C | i | 103 | + | 21 | 0 | 15
O=C1NC(=S)NC(=O)C12C(c1ccc(F)cc1)NC(=S)NC2c1ccc(F)cc1 (configuration not stated) | i | 99 | 4 | 95* | -3 | 10
CCOC(=O)[C@]12Cc3cc(OC)ccc3[C@H]1N(C(C)C)C(=O)c1cc(OC)ccc12 | . | 100 | . | . | . | .
O=C(N/N=C/c1c(O)n(C2CCCCC2)c(=S)[nH]c1=O)c1ccccc1 | i | 12* | 4 | 19 | -12 | 33
COc1ccc(N=Cc2c(O)n(Cc3ccccc3)c(=S)[nH]c2=O)c(OC)c1 | ? | 96 | ? | 19 | -34 | -9
O=C1NC(=S)NC(=O)C1=Cc1ccc(Br)s1 | i | 108 | 41 | -52 | 12 | -87*
O=C1NC(=O)C(CCc2ccncc2)(CCc2ccncc2)C(=O)N1CCc1ccccc1 | i | 94 | 5 | 63* | 8 | 4
O=C1NC(=S)NC(=O)C12C(c1ccccc1)NC(=S)NC2c1ccccc1 (configuration not stated) | i | 100 | 4 | 5 | 18 | 14
O=C1NC(=O)C(=Cc2cc3c(cc2[N+](=O)[O-])OCO3)C(=O)N1 | + | 94 | 98* | 16 | 30 | 25
C=CCn1c(O)c(C=Nc2ccc(N(CC)CC)cc2)c(=O)[nH]c1=O | + | 113 | 54* | -14 | -6 | 25
C=CCn1c(O)c(/C(CC)=N/NC(=S)Nc2ccccc2)c(=O)[nH]c1=O | i | 105 | 33 | 67* | -49 | 13
CN1C(=O)C(=Cc2sc(=O)n(-c3ccccc3)c2N2CCCCC2)C(=O)N(C)C1=O | ? | 100 | ? | 16 | -153 | -32
SMILES | PABP polyA inh | ABCB6 inh MLPCN | eIF4H inh | PHOSPHO1 inh | PABP1 MLLE inh | AI-2 QS modul
CCOC(=O)C1CCN(/C=C2\C(=O)NC(=S)N(CC)C2=O)CC1 | i | 100 | 3 | 62* | -5 | 8
CC(C)(C)n1nnnc1C(c1cccc2ccccc12)N1CCC2(CC1)C(=O)NCN2c1ccccc1 (configuration not stated) | . | 99 | . | . | 17 | .
CCOC(=O)[C@]12Cc3cc(C)ccc3[C@H]1N(C)C(=O)c1cc(OC)ccc12 | . | 102 | . | . | . | .
CCOC(=O)[C@]12Cc3c(cc(OC)c(OC)c3OC)[C@H]1N(C)C(=O)c1ccccc12 | . | 96 | . | . | . | .
O=c1[nH]c(=O)n(Cc2ccco2)c(O)c1C=NCc1ccco1 | i | 100 | 10 | -5 | 13 | 0
Cn1c(O)c(C=Nc2ccccc2Sc2ccccc2)c(=O)n(C)c1=O | + | 98 | 87 | -8 | 2 | 3
Nc1ccc(Sc2ccc(N)cc2)cc1 | . | 95 | . | . | 6 | .

Compound activity: PubChem BioAssay, several laboratories
